In the library only some 7.9% were active in any assay of this set; here they are far more common.
Marburg entry inh – inhibitors of Marburg virus binding or cell entry. Marburg virus pseudotyped entry inhibition, cell reporter. Potency, µM (doses to about 37.8 µM), usual class: inhibitors. 1.8% of 300,000 active. AID 540276; calls by dose curve; tested in HEK293 cells
Lassa entry inh – blocks Lassa virus binding to or entry into cells; 1.2% of 300,000 active; Lassa virus pseudotype entry inhibition, cell reporter; AID 540256; Potency, µM (series often up to 37.9 µM), hits mostly inhibitors; calls by dose curve; tested in HEK293 cells; note: nearly all actives have a fitted effect of over 50% in size
HCMV inh – inhibitors of human cytomegalovirus | 4.5% of 410,000 active | activity change, negative = inhibition, % at 57.5 µM | HFF cells, HCMV-luciferase reporter, 72 h; active compounds read low | AID 1259415; in the data active = activity change below about -60%; inconclusive = no clear call, values can overlap the other calls; inactive = above about -39%
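After 16 h attachment at 37C, HFF cells received test compound and HCMV-luciferase (1 PFU/cell); reporter luminescence read 72 h later, data normalized against buffer-only and known inhibitor Salinomycin.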
HCV inhibitor – blocks hepatitis C virus. Huh7.5.1 HCVcc-Cre infection, luciferase reporter, 44 h. Potency, µM (doses to about 41.8 µM), actives largely listed as inhibitors. 3.4% of 340,000 active. AID 651820; active = well fitted inhibition curve with a large enough effect; inconclusive = small, poorly fitted or top-dose-only effect, or another doubt; inactive = no such curve, though single readings can be large or run the other way
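Seed cells (1,000/well) for 4 h; treat with compound and infect with HCVcc-Cre, moi about 0.5. Incubate 44 h, then detect luciferase activity.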
FMDV antiviral – foot and mouth disease virus antiviral activity; FMDV antiviral cell-based qHTS; Potency, µM (series often up to 57.9 µM), most hits filed as inhibitors; 1.2% of 410,000 active; AID 1159524; calls by dose curve; tested in HEK293T cells; note: read-out not given here; nearly all actives have a fitted effect of over 45% in size
Large screens that a line does not name were inactive; ! = not confirmed by another sample.

COc1cc2nc(SCC(=O)Nc3ccccc3C)n3nc(CCn4c(C)nc5ccccc54)nc3c2cc1OC	none (no result: HCV inhibitor)
NS(=O)(=O)c1ccc(CCNC(=O)C2CCN(C(=O)Nc3ccccc3)CC2)cc1	Marburg entry inh inconclusive
Cc1cccc(C)c1-n1nnnc1C(CCc1ccccc1)N1CCC(n2c(=O)[nH]c3ccccc32)CC1 (stereo not given)	HCMV inh -93.9, FMDV antiviral 10µM (no result: Marburg entry inh, Lassa entry inh, HCV inhibitor)
C[C@@H]1CN([C@@H](C)CO)C(=O)CCCn2nncc2CO[C@H]1CN(C)C(=O)Nc1ccc(F)cc1	none (no result: Marburg entry inh, Lassa entry inh, HCV inhibitor)
COc1ccc(N/C(N)=N/c2nc(CSc3nnc(C)s3)cc(=O)[nH]2)cc1	Lassa entry inh inconclusive
COc1ccc(C(=O)NCC2Cc3cc(C)cc(-c4nc5ccccc5s4)c3O2)c(OC)c1OC (stereo not given)	none (no result: Marburg entry inh, Lassa entry inh, HCMV inh, HCV inhibitor)
Cc1nc(Nc2nc(-c3ccccc3)cc(=O)[nH]2)nc2ccccc12	Marburg entry inh inconclusive, Lassa entry inh inconclusive, HCV inhibitor 8.9µM
COc1ccc(C(=O)Nc2cccc3c2CCCC3)cc1	none (no result: Marburg entry inh, Lassa entry inh)
Cc1cc(C(=O)COC(=O)c2ccco2)c(C)n1Cc1ccco1	Marburg entry inh inconclusive, Lassa entry inh 15µM, FMDV antiviral 8.9µM
Cc1ccc(N/C(N)=N/c2nc(CSc3nnc(C)s3)cc(=O)[nH]2)c(C)c1	HCMV inh -88 (no result: Marburg entry inh, Lassa entry inh)
COc1cc(CC(=O)OCC(=O)NCc2cccs2)cc(OC)c1OC	none
Cn1c(SCC(=O)N/N=C/c2ccc([N+](=O)[O-])s2)nnc1-c1ccc(Cl)cc1	Marburg entry inh 11.6µM, Lassa entry inh inconclusive, HCV inhibitor inconclusive, FMDV antiviral inconclusive
CCOc1cc(CNCCc2c[nH]c3ccccc23)cc(Cl)c1OCC	Marburg entry inh inconclusive, HCMV inh -62.8, HCV inhibitor inconclusive
COc1ccc(C(=O)Nc2cc(C)on2)c(OC)c1	none (no result: Marburg entry inh, Lassa entry inh)
CCc1c(C)nc(Nc2nc(C)c3ccc(OC)cc3n2)[nH]c1=O	HCV inhibitor inconclusive (no result: FMDV antiviral)
N#C/C(=C\N1CCN(Cc2ccc3c(c2)OCO3)CC1)c1nc2ccccc2s1	HCV inhibitor 14µM
C[C@H](NC(=O)[C@@H]1CCCN1C(=O)[C@@H]1CCCN1C(=O)OC(C)(C)C)c1ccccc1	none (no result: Marburg entry inh, Lassa entry inh, HCV inhibitor)
N=c1c(C(=O)NCc2ccco2)cc2c(=O)n3ccccc3nc2n1Cc1ccc(Cl)cc1	Marburg entry inh inconclusive, HCV inhibitor 5µM
CCOC(=O)c1c(NC(C)=O)sc2c(OCCN(CC)CC)c(Br)ccc12	HCMV inh inconclusive, HCV inhibitor 12.6µM (no result: Marburg entry inh, Lassa entry inh)
CCc1ccc(NC(=O)N(Cc2cn(CC)c3ccccc23)C2CCCCC2)cc1	Marburg entry inh inconclusive, Lassa entry inh inconclusive, HCMV inh -104 (no result: HCV inhibitor)
CCSC1(SCC)N=C(N)C2(C#N)C(c3ccccc3)NC3=C(CCC3)C12C#N (stereo not given)	none
O=C(NCC1CCCN(Cc2ccccc2F)C1)c1cccc(C(F)(F)F)c1 (stereo not given)	Marburg entry inh inconclusive, HCMV inh inconclusive, HCV inhibitor 11µM
Cn1c(=O)c2c(nc(N/N=C/c3cccs3)n2Cc2ccccc2)n(C)c1=O	Lassa entry inh inconclusive, HCMV inh inconclusive, HCV inhibitor inconclusive, FMDV antiviral 25.1µM
Fc1ccc(C2C3=C(Nc4ncnn42)c2ccccc2OC3c2ccncc2)cc1 (stereo not given)	HCV inhibitor inconclusive
CCc1nc2c(cnn2-c2ccc(Cl)cc2)c(=O)n1-c1ccc(OC)cc1	Marburg entry inh inconclusive, Lassa entry inh inconclusive, HCV inhibitor 11µM, FMDV antiviral inconclusive
COc1ccc(C(=O)Nc2nnc(Cc3ccc(OC)c(OC)c3)s2)c(OC)c1	Marburg entry inh inconclusive, Lassa entry inh inconclusive, HCV inhibitor 11.2µM
COc1ccc(-n2c(-c3ccco3)nc3c(cnn3-c3ccc(C)cc3)c2=O)cc1	Lassa entry inh inconclusive, HCV inhibitor inconclusive, FMDV antiviral 40µM!
COc1cc(/C=N/Nc2snc(SC)c2C#N)cc(OC)c1OC	Marburg entry inh 1.6µM, Lassa entry inh 1.3µM, HCMV inh -86, HCV inhibitor inconclusive, FMDV antiviral inconclusive
